Measurements as given in publication PMC7862700, “An all-to-all approach to the identification of sequence-specific readers for epigenetic DNA modifications on cytosine”.

Assays:
Test in all cases: DAPPL (digital affinity profiling via proximity ligation, sequencing); 10 mM Tris-HCl pH 7.5, 50 mM NaCl, 1 mM DTT, 4% glycerol, room temperature, 30 min; GST-TFs on glutathione beads, 16-mer random dsDNA library, 0.1% formaldehyde crosslink after washing; high values mean tight binding
Details in all cases: protein: recombinant; tags: N-terminal GST; dsDNA, one strand shown
[1] = biological target: T1, FLI1 (Homo sapiens, UniProt Q01543 1-452)
T1 sequence: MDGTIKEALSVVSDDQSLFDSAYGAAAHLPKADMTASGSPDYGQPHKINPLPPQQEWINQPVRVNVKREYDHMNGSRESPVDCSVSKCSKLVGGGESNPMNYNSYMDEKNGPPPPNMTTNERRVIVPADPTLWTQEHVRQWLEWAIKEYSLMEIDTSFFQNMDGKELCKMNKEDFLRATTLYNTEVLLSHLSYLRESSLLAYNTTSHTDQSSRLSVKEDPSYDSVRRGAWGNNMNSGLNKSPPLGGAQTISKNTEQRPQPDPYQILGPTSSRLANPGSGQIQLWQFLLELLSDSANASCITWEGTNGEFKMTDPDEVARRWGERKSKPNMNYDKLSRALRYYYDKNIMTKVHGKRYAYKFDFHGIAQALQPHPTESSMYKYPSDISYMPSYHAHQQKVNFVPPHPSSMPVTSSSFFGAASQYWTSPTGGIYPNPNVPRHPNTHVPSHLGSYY
Outline: (§1)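 Binding signal is defined as a hexamer's read frequency for one factor over its frequency for the tag-only sample. To obtain reads, GST-fused human transcription factors were expressed in yeast, captured on glutathione beads, barcoded with DNA and pooled with that sample. Pools met 200 nmole of a 16-mer random double-stranded DNA library in Tris/NaCl/DTT/glycerol buffer for 30 min at room temperature before washing, 0.1% formaldehyde crosslinking, proximity ligation (BsaI/T4 ligase, 1 h, 37 °C), PCR and Illumina NextSeq500 sequencing.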

[2] = biological target: T2, ELK1 (Homo sapiens, UniProt P19419 1-428)
T2 sequence: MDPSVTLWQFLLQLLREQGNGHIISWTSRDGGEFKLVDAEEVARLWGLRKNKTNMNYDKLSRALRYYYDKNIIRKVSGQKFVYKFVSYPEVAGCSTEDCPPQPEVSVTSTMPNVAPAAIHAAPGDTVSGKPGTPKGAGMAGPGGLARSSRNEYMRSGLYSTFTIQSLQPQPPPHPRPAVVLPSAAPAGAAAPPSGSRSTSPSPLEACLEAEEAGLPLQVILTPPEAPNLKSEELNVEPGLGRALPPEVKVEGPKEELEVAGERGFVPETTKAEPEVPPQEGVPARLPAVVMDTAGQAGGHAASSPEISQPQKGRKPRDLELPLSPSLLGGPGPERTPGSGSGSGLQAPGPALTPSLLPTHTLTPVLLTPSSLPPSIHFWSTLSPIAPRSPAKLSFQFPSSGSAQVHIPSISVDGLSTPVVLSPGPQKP
Outline: as §1

[3] = biological target: T3, GABPA (Homo sapiens, UniProt Q06546 1-454)
T3 sequence: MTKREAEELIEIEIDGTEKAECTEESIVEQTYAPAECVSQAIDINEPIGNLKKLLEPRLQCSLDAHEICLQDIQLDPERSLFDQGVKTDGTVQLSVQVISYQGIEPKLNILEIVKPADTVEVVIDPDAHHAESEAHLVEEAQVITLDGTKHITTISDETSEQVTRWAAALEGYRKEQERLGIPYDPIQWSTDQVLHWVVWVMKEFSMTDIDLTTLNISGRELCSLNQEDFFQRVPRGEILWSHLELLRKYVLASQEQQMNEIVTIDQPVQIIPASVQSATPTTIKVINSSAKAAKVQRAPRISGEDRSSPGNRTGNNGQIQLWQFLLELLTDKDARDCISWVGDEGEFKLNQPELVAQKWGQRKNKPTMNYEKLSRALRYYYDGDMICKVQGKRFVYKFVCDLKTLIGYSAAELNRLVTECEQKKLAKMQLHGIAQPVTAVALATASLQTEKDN
Outline: as §1

[4] = biological target: T4, ERG (Homo sapiens, UniProt P11308 1-479)
T4 sequence: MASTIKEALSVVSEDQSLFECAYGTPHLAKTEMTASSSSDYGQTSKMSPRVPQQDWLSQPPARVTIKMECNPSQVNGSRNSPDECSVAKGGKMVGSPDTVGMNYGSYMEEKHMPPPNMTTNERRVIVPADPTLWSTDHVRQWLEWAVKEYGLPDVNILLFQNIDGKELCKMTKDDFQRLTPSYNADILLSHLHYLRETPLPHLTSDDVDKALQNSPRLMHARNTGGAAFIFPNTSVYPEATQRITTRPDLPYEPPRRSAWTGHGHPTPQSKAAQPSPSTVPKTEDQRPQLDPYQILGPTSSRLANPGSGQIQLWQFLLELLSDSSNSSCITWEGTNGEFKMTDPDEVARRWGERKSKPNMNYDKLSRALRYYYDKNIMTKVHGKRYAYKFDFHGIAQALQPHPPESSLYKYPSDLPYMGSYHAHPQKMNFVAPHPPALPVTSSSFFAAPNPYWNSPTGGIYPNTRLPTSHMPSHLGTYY
Outline: as §1

[5] = biological target: ELF1 (Homo sapiens, UniProt P32519 1-619)
Outline: as §1

[6] = biological target: T5, EHF (Homo sapiens, UniProt Q9NZC4 1-300)
T5 sequence: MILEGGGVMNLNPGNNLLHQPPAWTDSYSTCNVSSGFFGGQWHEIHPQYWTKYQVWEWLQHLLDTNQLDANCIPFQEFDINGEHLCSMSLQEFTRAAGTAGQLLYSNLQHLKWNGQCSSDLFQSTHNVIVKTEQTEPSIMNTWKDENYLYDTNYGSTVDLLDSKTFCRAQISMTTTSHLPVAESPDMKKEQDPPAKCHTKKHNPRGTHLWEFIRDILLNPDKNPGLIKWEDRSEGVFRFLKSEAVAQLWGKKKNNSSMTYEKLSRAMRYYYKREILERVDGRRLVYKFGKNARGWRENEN
Outline: as §1

[7] = biological target: SPI1 (Homo sapiens, UniProt P17947 1-270)
Outline: as §1

[8] = biological target: SPIB (Homo sapiens, UniProt Q01892 1-262)
Outline: as §1

[9] = biological target: T6, ELK3 (Homo sapiens, UniProt P41970 1-407)
T6 sequence: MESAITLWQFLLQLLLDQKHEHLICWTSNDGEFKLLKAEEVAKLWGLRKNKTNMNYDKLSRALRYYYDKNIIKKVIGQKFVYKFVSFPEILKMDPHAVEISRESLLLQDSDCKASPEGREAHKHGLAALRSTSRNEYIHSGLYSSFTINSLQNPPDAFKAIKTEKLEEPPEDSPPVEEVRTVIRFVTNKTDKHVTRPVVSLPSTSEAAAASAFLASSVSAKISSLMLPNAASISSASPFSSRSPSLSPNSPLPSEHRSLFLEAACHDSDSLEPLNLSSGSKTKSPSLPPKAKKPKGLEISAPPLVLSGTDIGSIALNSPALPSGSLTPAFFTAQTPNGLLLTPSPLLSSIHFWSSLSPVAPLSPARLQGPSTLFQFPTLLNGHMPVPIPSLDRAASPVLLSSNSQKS
Outline: as §1

[10] = biological target: T7, FEV (Homo sapiens, UniProt Q99581 1-238)
T7 sequence: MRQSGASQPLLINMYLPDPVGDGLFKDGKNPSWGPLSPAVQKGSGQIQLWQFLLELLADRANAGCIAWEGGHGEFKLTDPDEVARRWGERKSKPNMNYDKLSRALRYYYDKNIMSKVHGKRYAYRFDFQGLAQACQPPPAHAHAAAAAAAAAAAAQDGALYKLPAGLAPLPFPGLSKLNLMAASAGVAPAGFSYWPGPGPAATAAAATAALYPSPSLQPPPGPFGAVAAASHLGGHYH
Outline: as §1

[11] = biological target: ETV5 (Homo sapiens, UniProt P41161 1-510)
Outline: as §1

[12] = biological target: T8, SPIC (Homo sapiens, UniProt Q8N5J4 1-248)
T8 sequence: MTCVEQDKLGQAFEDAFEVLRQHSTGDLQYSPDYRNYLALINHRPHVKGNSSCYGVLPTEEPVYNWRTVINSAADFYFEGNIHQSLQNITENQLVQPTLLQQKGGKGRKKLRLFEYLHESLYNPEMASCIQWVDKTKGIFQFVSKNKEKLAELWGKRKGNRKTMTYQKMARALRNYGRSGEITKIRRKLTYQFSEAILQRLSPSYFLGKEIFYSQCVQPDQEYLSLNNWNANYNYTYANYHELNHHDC
Outline: as §1

[13] = biological target: ELF4 (Homo sapiens, UniProt Q99607 1-663)
Outline: as §1

[14] = biological target: T9, ELK4 (Homo sapiens, UniProt P28324-2 1-405)
T9 sequence: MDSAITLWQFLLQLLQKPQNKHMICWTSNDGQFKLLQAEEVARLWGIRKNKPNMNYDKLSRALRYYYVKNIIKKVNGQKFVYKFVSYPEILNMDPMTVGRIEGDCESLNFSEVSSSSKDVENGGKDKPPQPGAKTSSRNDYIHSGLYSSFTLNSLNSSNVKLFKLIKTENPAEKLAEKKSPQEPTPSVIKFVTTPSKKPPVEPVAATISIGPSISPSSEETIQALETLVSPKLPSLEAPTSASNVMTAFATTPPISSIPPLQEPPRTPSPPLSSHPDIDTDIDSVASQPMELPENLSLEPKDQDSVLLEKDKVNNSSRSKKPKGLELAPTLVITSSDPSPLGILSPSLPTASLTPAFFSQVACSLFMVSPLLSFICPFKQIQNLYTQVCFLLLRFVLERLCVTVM
Outline: as §1

[15] = biological target: T10, ETV2 (Homo sapiens, UniProt O00321 1-342)
T10 sequence: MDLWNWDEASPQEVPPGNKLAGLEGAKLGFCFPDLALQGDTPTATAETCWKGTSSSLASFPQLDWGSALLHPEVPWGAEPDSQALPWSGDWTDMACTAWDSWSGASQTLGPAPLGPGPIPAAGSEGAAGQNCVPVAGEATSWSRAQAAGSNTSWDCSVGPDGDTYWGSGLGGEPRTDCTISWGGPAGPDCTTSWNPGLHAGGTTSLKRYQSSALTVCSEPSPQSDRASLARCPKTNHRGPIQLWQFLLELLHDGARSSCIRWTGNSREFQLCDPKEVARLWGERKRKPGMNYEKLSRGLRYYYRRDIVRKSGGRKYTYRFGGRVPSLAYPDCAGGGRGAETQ
Outline: as §1

[16] = biological target: T11, ELF3 (Homo sapiens, UniProt P78545 1-371)
T11 sequence: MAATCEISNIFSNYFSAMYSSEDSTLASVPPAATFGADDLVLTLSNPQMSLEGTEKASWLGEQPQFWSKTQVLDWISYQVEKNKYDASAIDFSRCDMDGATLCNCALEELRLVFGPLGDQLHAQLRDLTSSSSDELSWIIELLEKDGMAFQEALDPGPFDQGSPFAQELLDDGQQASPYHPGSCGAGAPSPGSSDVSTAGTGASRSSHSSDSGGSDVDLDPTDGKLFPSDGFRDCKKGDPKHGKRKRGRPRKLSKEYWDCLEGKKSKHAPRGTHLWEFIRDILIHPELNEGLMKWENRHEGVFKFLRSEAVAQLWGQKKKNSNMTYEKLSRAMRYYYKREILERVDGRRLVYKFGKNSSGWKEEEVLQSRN
Outline: as §1

[17] = biological target: ETV1 (Homo sapiens, UniProt P50549 1-477)
Outline: as §1

Sequence of ETV5 (P41161 whole entry): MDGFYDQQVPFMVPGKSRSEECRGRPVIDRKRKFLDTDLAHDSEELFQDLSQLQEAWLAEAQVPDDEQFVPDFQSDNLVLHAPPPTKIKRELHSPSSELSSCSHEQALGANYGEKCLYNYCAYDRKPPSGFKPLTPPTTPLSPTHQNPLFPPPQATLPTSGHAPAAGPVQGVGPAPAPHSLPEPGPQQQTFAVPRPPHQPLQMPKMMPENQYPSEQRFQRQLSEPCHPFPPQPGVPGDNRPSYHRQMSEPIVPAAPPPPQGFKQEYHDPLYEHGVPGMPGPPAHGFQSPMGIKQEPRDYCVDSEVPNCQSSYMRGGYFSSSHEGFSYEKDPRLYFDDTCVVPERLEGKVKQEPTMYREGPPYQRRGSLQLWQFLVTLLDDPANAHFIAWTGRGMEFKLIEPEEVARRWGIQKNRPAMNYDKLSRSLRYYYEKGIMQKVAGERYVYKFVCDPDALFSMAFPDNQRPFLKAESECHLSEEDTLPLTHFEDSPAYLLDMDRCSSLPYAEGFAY
Sequence of ELF4 (Q99607 whole entry): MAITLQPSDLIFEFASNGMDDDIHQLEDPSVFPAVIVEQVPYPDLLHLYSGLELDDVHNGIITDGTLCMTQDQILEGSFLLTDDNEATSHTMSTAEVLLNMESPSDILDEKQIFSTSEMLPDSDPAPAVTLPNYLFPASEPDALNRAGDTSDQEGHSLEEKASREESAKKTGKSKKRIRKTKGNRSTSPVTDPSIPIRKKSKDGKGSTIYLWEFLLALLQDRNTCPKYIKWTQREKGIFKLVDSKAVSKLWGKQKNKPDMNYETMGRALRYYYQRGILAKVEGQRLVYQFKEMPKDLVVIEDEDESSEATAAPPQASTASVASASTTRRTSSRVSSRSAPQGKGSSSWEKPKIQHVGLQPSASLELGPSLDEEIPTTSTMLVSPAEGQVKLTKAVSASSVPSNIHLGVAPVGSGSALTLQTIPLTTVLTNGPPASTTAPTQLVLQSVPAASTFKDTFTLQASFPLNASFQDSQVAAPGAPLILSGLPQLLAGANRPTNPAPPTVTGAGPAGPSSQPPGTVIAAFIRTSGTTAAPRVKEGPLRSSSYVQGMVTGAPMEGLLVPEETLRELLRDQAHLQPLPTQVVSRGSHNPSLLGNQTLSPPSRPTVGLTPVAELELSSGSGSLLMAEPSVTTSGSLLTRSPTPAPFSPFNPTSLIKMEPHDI
Sequence of SPIB (Q01892 whole entry): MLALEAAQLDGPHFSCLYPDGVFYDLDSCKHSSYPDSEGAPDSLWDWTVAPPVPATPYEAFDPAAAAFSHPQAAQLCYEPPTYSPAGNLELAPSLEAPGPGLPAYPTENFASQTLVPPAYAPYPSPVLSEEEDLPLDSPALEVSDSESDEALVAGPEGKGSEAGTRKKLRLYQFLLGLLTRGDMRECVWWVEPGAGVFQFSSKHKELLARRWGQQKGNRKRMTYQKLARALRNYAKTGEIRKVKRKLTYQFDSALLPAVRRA
Sequence of ELF1 (P32519 whole entry): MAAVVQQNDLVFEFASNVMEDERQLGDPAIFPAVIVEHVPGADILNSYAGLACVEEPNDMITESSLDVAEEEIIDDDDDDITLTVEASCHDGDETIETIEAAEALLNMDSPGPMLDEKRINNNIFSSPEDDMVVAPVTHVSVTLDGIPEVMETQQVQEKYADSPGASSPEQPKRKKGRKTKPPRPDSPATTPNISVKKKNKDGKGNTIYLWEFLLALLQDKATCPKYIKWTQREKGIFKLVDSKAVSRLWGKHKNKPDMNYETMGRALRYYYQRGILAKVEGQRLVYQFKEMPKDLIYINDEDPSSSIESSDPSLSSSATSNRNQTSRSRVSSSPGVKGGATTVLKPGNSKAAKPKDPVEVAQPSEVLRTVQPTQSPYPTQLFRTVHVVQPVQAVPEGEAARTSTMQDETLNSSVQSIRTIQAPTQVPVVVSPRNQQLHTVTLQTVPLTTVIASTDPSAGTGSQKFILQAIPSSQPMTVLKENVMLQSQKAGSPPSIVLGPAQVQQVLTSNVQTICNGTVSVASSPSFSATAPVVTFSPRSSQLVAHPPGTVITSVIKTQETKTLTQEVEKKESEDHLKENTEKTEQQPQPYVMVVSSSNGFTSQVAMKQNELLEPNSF
Sequence of ETV1 (P50549 whole entry): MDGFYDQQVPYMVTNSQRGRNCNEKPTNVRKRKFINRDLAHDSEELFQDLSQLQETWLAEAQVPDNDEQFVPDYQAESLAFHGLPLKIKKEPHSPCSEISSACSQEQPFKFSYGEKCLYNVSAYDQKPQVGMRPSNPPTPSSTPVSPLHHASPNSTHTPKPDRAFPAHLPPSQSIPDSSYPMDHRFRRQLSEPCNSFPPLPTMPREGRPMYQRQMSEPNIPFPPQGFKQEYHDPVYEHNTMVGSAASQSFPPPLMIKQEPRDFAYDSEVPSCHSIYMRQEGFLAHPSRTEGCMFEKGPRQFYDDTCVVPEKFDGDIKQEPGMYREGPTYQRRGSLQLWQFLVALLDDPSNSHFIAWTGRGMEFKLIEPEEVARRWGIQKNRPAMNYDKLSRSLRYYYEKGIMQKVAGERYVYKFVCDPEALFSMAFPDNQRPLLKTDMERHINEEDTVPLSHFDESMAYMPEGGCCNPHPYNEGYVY

Sequence | binding signal [1] | binding signal [2] | binding signal [3] | binding signal [4] | binding signal [5] | binding signal [6] | binding signal [7] | binding signal [8] | binding signal [9] | binding signal [10] | binding signal [11] | binding signal [12] | binding signal [13] | binding signal [14] | binding signal [15] | binding signal [16] | binding signal [17]
CACTCA | 1.06 fold enrichment (6-mer frequency, TF over GST control) | 1.17 fold enrichment (6-mer frequency, TF over GST control) | 1.25 fold enrichment (6-mer frequency, TF over GST control) | 1.16 fold enrichment (6-mer frequency, TF over GST control) | 1.24 fold enrichment (6-mer frequency, TF over GST control) | 1.19 fold enrichment (6-mer frequency, TF over GST control) | 1.08 fold enrichment (6-mer frequency, TF over GST control) | 1.21 fold enrichment (6-mer frequency, TF over GST control) | 1.19 fold enrichment (6-mer frequency, TF over GST control) | 1.16 fold enrichment (6-mer frequency, TF over GST control) | 1.09 fold enrichment (6-mer frequency, TF over GST control) | 1.3 fold enrichment (6-mer frequency, TF over GST control) | 1.18 fold enrichment (6-mer frequency, TF over GST control) | 1.17 fold enrichment (6-mer frequency, TF over GST control) | 1.27 fold enrichment (6-mer frequency, TF over GST control) | 1.17 fold enrichment (6-mer frequency, TF over GST control) | 1.1 fold enrichment (6-mer frequency, TF over GST control)
ACCCGG | 1.62 fold enrichment (6-mer frequency, TF over GST control) | 1.67 fold enrichment (6-mer frequency, TF over GST control) | 1.62 fold enrichment (6-mer frequency, TF over GST control) | 1.84 fold enrichment (6-mer frequency, TF over GST control) | 1.75 fold enrichment (6-mer frequency, TF over GST control) | 1.96 fold enrichment (6-mer frequency, TF over GST control) | 1.54 fold enrichment (6-mer frequency, TF over GST control) | 1.77 fold enrichment (6-mer frequency, TF over GST control) | 1.71 fold enrichment (6-mer frequency, TF over GST control) | 1.61 fold enrichment (6-mer frequency, TF over GST control) | 1.89 fold enrichment (6-mer frequency, TF over GST control) | 1.61 fold enrichment (6-mer frequency, TF over GST control) | 1.7 fold enrichment (6-mer frequency, TF over GST control) | 1.52 fold enrichment (6-mer frequency, TF over GST control) | 1.63 fold enrichment (6-mer frequency, TF over GST control) | 1.77 fold enrichment (6-mer frequency, TF over GST control) | 1.81 fold enrichment (6-mer frequency, TF over GST control)
